In PubChem BioAssay (Tox21):
Inconclusive results are not listed. Calls of active or inactive are those of the source. Unless noted, the call rests on the fitted dose curve.

Columns and labels:
[1] = qHTS assay to identify small molecule agonists of the farnesoid-X-receptor (FXR) signaling pathway - cell viability counter screen (AID 743218; active means well fitted curve in the direction sought with a large enough effect in the repeat runs; an effect the other way counts as inactive or inconclusive; further: nearly all actives have a fitted effect of over 45% in size)
Outline: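 Cells were seeded, left 5 h at 37 C and 5% CO2, then dosed with compound in DMSO for 16 h. After the beta-lactamase FRET read, CellTiter-Glo was added and luminescence measured 30 min later.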

[2] = qHTS assay to identify small molecule antagonists of the farnesoid-X-receptor (FXR) signaling pathway - cell viability counter screen (AID 743221; active means well fitted cell-killing curve with a large enough effect in the repeat runs, not every such curve was filed as active; further: nearly all actives have a fitted effect of over 50% in size)
Outline: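 Cytotoxicity is taken from ATP luminescence (CellTiter-Glo, 30 min, room temperature) in FXR-bla HEK 293T cells previously incubated 16 h at 37 C with compound and chenodeoxycholic acid at 50 uM final.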

[3] = target: Vitamin D3 receptor (Homo sapiens) (UniProt P11473); assay: qHTS assay to identify small molecule agonists of the vitamin D receptor (VDR) signaling pathway (AID 743222)
Outline: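 Cells carrying a VDR-driven beta-lactamase reporter are seeded at 2,000 per well and rested 4 h. Compounds in DMSO are added for 16 h at 37C, and FRET substrate fluorescence is measured after 2 h at room temperature.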

[4] = target: Vitamin D3 receptor (Homo sapiens) (UniProt P11473); assay: qHTS assay to identify small molecule antagonists of the vitamin D receptor (VDR) signaling pathway (AID 743223; active means well fitted inhibition curve with a large enough effect in the signal ratio in the repeat runs, not every such curve was filed as active; the % refers to the signal ratio)
Outline: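 Quantitative HTS in VDR-bla reporter cells stimulated with 1alpha,25-dihydroxyvitamin D3, 3 nM final. Compound exposure 16 h, 37C, 5% CO2. Read-out: beta-lactamase FRET substrate fluorescence, 2 h RT.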

[5] = qHTS assay to identify small molecule agonists of the vitamin D receptor (VDR) signaling pathway - cell viability counter screen (AID 743224; active means well fitted curve in the direction sought with a large enough effect in the repeat runs; an effect the other way counts as inactive or inconclusive; further: series mostly up to about 63 µM; nearly all actives have a fitted effect of over 50% in size)
Outline: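 Cells: VDR-bla, 2,000/well, settled 4 h. Treatment: compounds in DMSO, 16 h, 37C/5% CO2. Readout: CellTiter-Glo luminescence after 30 min RT.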

[6] = qHTS assay to identify small molecule antagonists of the vitamin D receptor (VDR) signaling pathway - cell viability counter screen (AID 743225; active means well fitted curve in the direction sought with a large enough effect in the repeat runs; an effect the other way counts as inactive or inconclusive; further: nearly all actives have a fitted effect of over 50% in size)
Outline: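 Same-well multiplex: following 16 h treatment of HEK 293T cells carrying a UAS-driven beta-lactamase reporter with compound and agonist (3 nM final), and a 2 h FRET substrate step, CellTiter-Glo was added and luminescence read after 30 min.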

[7] = qHTS assay to identify small molecule agonists of the NFkB signaling pathway - cell viability counter screen (AID 1159515); further: series mostly up to about 61 µM; nearly all actives have a fitted effect of over 55% in size
Outline: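 Cells are seeded (2,000 NFkB-bla ME-180 per well), rested overnight, and dosed with DMSO-dissolved compounds for 5 hr at 37 C. Viability is then read by CellTiter-Glo luminescence after 30 min at room temperature.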

[8] = qHTS assay to identify small molecule agonists of the endoplasmic reticulum stress response signaling pathway (AID 1159516; active means well fitted activation curve with a large enough effect in the signal ratio in the repeat runs, not every such curve was filed as active; the % refers to the signal ratio)
Outline: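 Cells are seeded at 1,500 per well and incubated overnight. Compounds in DMSO are added for 5 hr at 37 C, then beta-lactamase FRET substrate for 2 hr at room temperature, and fluorescence at 460 and 530 nm is measured.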

[9] = qHTS assay to identify small molecule agonists of the endoplasmic reticulum stress response signaling pathway - cell viability counter screen (AID 1159517);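 further: HeLa cells carrying an ER stress response element beta-lactamase reporter; series mostly up to about 61 µM; nearly all actives have a fitted effect of over 50% in size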
Outline: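 ESRE-bla HeLa cells (1,500/well) were plated overnight at 37 C and exposed to compounds for 5 hr. After the 2 hr beta-lactamase substrate read, CellTiter-Glo went into the same wells, and luminescence was read after 30 min at room temperature.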

[10] = qHTS assay to identify small molecule antagonists of the retinoid-related orphan receptor gamma (ROR-gamma) signaling pathway - cell viability counter screen (AID 1159520; active means well fitted curve in the direction sought with a large enough effect in the repeat runs; an effect the other way counts as inactive or inconclusive; further: nearly all actives have a fitted effect of over 50% in size)
Outline: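 Cytotoxicity was read from cellular ATP (CellTiter-Glo luminescence) after 16 hr at 37 C with 1 uM doxycycline induction. The inducer was added 2 hr after compound transfer to Tet-on ROR gamma CHO cells.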

[11] = target: Nuclear receptor ROR-gamma (Homo sapiens) (UniProt P51449); assay: qHTS assay to identify small molecule antagonists of the retinoid-related orphan receptor gamma (ROR-gamma) signaling pathway (AID 1159521; active means well fitted curve in the direction sought with a large enough effect in the repeat runs; an effect the other way counts as inactive or inconclusive)
Outline: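 Inducible-expression reporter assay: doxycycline (1 uM final) switched on RORγ in CHO cells bearing a ROR response element-luciferase construct, with test compounds present from 2 h beforehand. Decreased luminescence after 16 h defined antagonist activity.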

[12] = qHTS assay to identify small molecule agonists of the AP-1 signaling pathway - cell viability counter screen (AID 1159525); further: nearly all actives have a fitted effect of over 55% in size
Outline: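 Intracellular ATP by Cell Titer Glo luminescence (30 min, RT) in the same ME-180 AP-1-bla wells after the 5 h compound exposure at 37 °C. Normalised to tetra n-octyl ammonium bromide and DMSO controls.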

[13] = qHTS assay to identify small molecule agonists of the AP-1 signaling pathway (AID 1159526)
[14] = target: Retinoic acid receptor RXR-alpha (Homo sapiens) (UniProt P19793); assay: qHTS assay to identify small molecule agonists of the RXR signaling pathway (AID 1159527); further: nearly all actives have a fitted effect of over 35% in size; further: potency means the concentration at half of the fitted maximal effect
Outline: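 Compounds in DMSO were added to RXR-alpha-UAS-bla HEK 293T cells kept in 2% charcoal-stripped serum, and incubated 16 hr at 37 C with 5% CO2. Reporter signal came from a 2 hr B/G FRET substrate step.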

[15] = qHTS assay to identify small molecule agonists of the RXR signaling pathway - cell viability counter screen (AID 1159529; active means well fitted curve in the direction sought with a large enough effect in the repeat runs; an effect the other way counts as inactive or inconclusive)
Outline: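 Counter screen: CellTiter-Glo luminescence. Cells: RXR-alpha-UAS-bla HEK 293T. Medium: 2% charcoal-stripped FBS. Treatment: 16 h, 37 C. Reagent incubation: 30 min, RT.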

[16] = target: Bile acid receptor (Homo sapiens) (UniProt Q96RI1); assay: qHTS assay to identify small molecule antagonists of the farnesoid-X-receptor (FXR) signaling pathway (AID 743217; active means well fitted inhibition curve with a large enough effect in the signal ratio in the repeat runs, not every such curve was filed as active; the % refers to the signal ratio)
Outline: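 Cells carrying a UAS-driven beta-lactamase reporter (GeneBLAzer FXR-UAS-bla HEK 293T) were plated and rested 5 h at 37 °C. Compounds in DMSO were added alongside chenodeoxycholic acid agonist at 50 uM final and left 16 h at 37 °C before FRET substrate readout.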

[17] = target: Bile acid receptor (Homo sapiens) (UniProt Q96RI1); assay: qHTS assay to identify small molecule agonists of the farnesoid-X-receptor (FXR) signaling pathway (AID 743220; active means well fitted activation curve with a large enough effect in the signal ratio in the repeat runs, not every such curve was filed as active; the % refers to the signal ratio)
Outline: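 FXR-UAS-bla HEK 293T cells carrying a UAS-driven beta-lactamase reporter were plated for 5 h at 37C/5% CO2, then exposed to DMSO-dissolved Tox21 10K compounds for 16 h at 37C. A LiveBLAzer B/G FRET substrate was loaded for 2 h at room temperature before fluorescence reading.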

[18] = target: Peroxisome proliferator-activated receptor delta (Homo sapiens) (UniProt Q03181); assay: qHTS assay to identify small molecule agonists of the peroxisome proliferator-activated receptor delta (PPARd) signaling pathway (AID 743212)
Outline: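 Beta-lactamase reporter readout: a ratiometric FRET signal from the LiveBLAzer substrate after 2 h at room temperature. Compound exposure at 37 °C in PPARδ-bla HEK293H cells driven by an upstream activator sequence.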

Measured: Potency

Vitamin D3 receptor (Homo sapiens), sequence (P11473 whole entry, looked up): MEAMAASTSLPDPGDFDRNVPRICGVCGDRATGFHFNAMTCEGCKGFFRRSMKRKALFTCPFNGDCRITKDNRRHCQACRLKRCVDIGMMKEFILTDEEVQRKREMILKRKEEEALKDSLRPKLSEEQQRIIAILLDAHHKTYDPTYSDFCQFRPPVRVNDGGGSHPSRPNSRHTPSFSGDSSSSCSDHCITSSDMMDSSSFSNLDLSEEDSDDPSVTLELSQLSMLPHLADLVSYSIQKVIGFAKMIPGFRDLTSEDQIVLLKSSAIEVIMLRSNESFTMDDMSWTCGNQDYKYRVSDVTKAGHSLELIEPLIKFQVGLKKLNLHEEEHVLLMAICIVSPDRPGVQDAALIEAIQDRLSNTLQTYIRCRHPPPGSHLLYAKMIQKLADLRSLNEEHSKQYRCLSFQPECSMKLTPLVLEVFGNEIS
Retinoic acid receptor RXR-alpha (Homo sapiens), sequence (P19793 whole entry, looked up): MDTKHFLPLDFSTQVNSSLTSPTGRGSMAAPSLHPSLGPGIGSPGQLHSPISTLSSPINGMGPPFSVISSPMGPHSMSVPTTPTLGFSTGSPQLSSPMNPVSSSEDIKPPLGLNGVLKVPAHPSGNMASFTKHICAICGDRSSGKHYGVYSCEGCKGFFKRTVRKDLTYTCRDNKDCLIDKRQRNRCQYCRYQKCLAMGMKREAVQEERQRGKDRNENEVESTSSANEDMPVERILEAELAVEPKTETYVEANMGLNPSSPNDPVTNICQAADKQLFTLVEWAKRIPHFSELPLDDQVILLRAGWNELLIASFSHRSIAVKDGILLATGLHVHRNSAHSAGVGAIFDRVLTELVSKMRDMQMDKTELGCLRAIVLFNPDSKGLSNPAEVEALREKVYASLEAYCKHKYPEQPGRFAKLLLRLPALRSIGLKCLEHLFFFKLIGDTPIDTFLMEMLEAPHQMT
Bile acid receptor (Homo sapiens), sequence (Q96RI1 whole entry, looked up): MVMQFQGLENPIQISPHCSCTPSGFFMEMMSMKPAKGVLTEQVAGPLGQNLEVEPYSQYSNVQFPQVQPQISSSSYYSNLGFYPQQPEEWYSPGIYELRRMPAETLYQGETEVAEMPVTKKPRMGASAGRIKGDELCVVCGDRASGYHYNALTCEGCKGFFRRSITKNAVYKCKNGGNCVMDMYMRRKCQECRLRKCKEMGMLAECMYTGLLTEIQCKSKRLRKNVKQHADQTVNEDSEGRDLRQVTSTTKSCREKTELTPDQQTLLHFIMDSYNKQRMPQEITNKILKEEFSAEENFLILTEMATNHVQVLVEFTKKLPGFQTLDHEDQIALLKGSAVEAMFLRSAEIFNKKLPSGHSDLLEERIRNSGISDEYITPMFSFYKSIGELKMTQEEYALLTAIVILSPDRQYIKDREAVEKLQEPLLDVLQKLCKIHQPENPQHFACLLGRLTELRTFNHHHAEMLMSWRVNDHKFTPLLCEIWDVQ
Peroxisome proliferator-activated receptor delta (Homo sapiens), sequence (Q03181 whole entry, looked up): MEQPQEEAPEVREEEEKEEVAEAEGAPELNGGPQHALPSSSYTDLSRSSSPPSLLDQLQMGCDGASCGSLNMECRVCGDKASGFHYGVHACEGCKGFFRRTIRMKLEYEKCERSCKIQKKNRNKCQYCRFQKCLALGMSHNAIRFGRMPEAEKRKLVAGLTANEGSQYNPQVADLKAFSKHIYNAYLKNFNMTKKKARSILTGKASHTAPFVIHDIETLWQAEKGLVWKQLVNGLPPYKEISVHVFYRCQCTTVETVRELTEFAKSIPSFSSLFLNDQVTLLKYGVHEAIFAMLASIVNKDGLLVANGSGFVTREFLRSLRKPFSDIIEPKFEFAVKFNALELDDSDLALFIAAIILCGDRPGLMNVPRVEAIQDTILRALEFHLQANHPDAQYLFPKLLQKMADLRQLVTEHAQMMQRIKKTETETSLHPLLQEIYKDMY

NO
active: [14] 44.5 µM
inactive: [1] | [2] | [3] | [4] | [5] | [6] | [7] | [8] | [9] | [10] | [11] | [12] | [13] | [15]

COc1cc(-c2ccc(=O)[nH]n2)ccc1OC(F)F
inactive: [16] | [17] | [2] | [5] | [6] | [7] | [8] | [9] | [10] | [11] | [12] | [13] | [14] | [15]

Cc1ccccc1N=C(N)N=C(N)N
inactive: [18] | [2] | [3] | [5] | [6] | [7] | [8] | [9] | [10] | [11] | [12] | [13] | [14] | [15]

C=C[Si](OC(C)=O)(OC(C)=O)OC(C)=O
inactive: [18] | [2] | [6] | [7] | [8] | [9] | [10] | [11] | [12] | [13] | [14] | [15]
